Source: PubChem BioAssay (NCI)
This is part of a sample that, as a whole, favours compounds with a hit. Of some 83,000 tested, about 20% had one in any assay.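 Results are percent growth after 48 hours of single-concentration exposure. 100 means growth as in untreated cells, lower positive values show inhibition; negative values down to -100 show cell death.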 A number with no mark means an inactive call. The source made the active and inactive calls. Rule for the calls: active = growth percent below 10; inactive = the rest.

Legend:
Assay in all cases: NCI-60 one-dose screen, 48 h (100 = growth as untreated, 0 = no growth, -100 = all killed)
Conditions in all cases: 10 µM unless noted
SR leukemia = test system: SR leukemia
RPMI-8226 leukemia = test system: RPMI-8226 leukemia
OVCAR-8 ovarian = test system: OVCAR-8 ovarian
OVCAR-5 ovarian = test system: OVCAR-5 ovarian
OVCAR-4 ovarian = test system: OVCAR-4 ovarian
SK-OV-3 ovarian = test system: SK-OV-3 ovarian
IGROV1 ovarian = test system: IGROV1 ovarian
HS 578T breast = test system: HS 578T breast
NCI/ADR-RES ovarian = test system: NCI/ADR-RES ovarian

Structure (SMILES) | growth (SR leukemia) | growth (RPMI-8226 leukemia) | growth (OVCAR-8 ovarian) [%] | growth (OVCAR-5 ovarian) [%] | growth (OVCAR-4 ovarian) [%] | growth (SK-OV-3 ovarian) | growth (IGROV1 ovarian) | growth (HS 578T breast) | growth (NCI/ADR-RES ovarian)
N#C/C(=C\c1cccc2c1OCO2)C(=O)Nc1sc2c(c1C#N)CCCC2 | 90.3% | 101% | 105 | 101 | 108 | 98.5% | 100% | 102% | 106%
O=C(/C=C/c1cccc(C(F)(F)F)c1)Nc1cccc(C(F)(F)F)c1 | 68.6% | 24.4% | 33 | 95.4 | 47.7 | 79.3% | 53% | 93% | 46.4%
COC(=O)CCCNCCCn1ccc2cc(NCc3cccc(-c4ccccc4)c3C)ccc21 | -14.7% (active) | 28.3% | 85.2 | 85.4 | 67.6 | 92.8% | 67.1% | 81.8% | 79.4%
Cc1ccsc1[C@H]1c2[nH]c3ccccc3c2C[C@H]2C(=O)N(CCCCCCC(=O)NO)CC(=O)N12 | 42% | 58.8% | 79.2 | 73.7 | 106 | 105% | 87.4% | 85.4% | 95.9%
O=C(CCCCCCN1CC(=O)N2[C@@H](c3cccs3)c3[nH]c4ccccc4c3C[C@H]2C1=O)NO | 35.6% | 55% | 61.7 | 70.4 | 95.6 | 101% | 94.3% | 81.1% | 90.4%
CN1CCN(Cc2ccc(NC(=O)c3cncc(C#Cc4cnc(N)nc4)c3)cc2C(F)(F)F)CC1 | 16.3% | 22.7% | 33.1 | 29.6 | 45.1 | -21.2% (active) | 14.6% | -12.5% (active) | 60.1%
O=S(=O)(Oc1ccc(-c2cn3ccoc3n2)cc1)c1cccc(C(F)(F)F)c1 | 100% | 94.4% | 101 | 103 | 102 | 117% | 106% | 98.6% | 106%
CN1CCN(c2ccc(Nc3nc(NCCNS(=O)(=O)c4ccc(Cl)cc4)c4sccc4n3)cc2)CC1 | 22.7% | 80.8% | 101 | 98.7 | 84 | 121% | 92.9% | 81.2% | 100%
Clc1ccc2[nH]cc(-c3nn4cc(-c5cccnc5)nc4s3)c2c1 | 109% | 86.9% | 103 | 108 | 105 | 91% | 87.9% | 93.6% | 102%
COc1ccc(-c2cc(-c3ccc(N4CCOCC4)cc3)n3c(n2)nc2ccccc23)cc1OC | 70.3% | 57.5% | 82.5 | 108 | 87.9 | 118% | 95.1% | 98.2% | 87.9%
Cc1ccc(NC(=O)/C=C/c2ccc(OCCCOc3ccc4c(C)cc(=O)oc4c3)cc2)cc1 | 70.2% | 90.1% | 52.3 | 91.6 | 19.9 | 79.8% | 73.3% | 40% | 52.5%
C#Cc1nc(C(=O)NCCCCCCC(=O)NO)cs1 | 0.171% (active) | -10.1% (active) | 15.8 | 10.2 | 25.8 | 29.2% | -72.6% (active) | -3.14% (active) | 2.01% (active)
C/C(=N/N)c1nnn(-c2ccc(Br)cc2)c1C | 96% | 105% | 102 | 93.2 | 110 | 109% | 95.1% | 102% | 104%
CCc1cc(OC(=O)N2CCN(CCC(C)(COC(C)(C)C)COC(C)(C)C)CC2)ccc1Nc1cc(-c2ccc(-n3cccn3)cc2)[nH]n1 | 37.9% | 60.5% | 84.3 | 89.1 | 60.8 | 105% | 67% | 68.2% | 74.5%
